Data from PubChem BioAssay (NCI).
About 79,000 compounds went through this panel and 15% of them were active in at least one assay; those are over-represented in the sample as a whole. Calls of active or inactive are those of the source. Rule as the data show it: active = growth inhibition above about 70%; inactive = the rest.

Legend:
[1] = NCI Yeast Anticancer Drug Screen. Data for the rad52 strain (AID 147);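 also: 0% = growth of vehicle-treated control cultures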; conditions: S. cerevisiae rad52 mutant growth inhibition, hits give high values
How it was run: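 Yeast strain carrying a DNA damage repair alteration was exposed to test compounds. Growth inhibition was measured relative to vehicle-treated controls.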

[2] = NCI Yeast Anticancer Drug Screen. Data for the wt1 strain (AID 149);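 also: 0% = growth of vehicle-treated wt1 cultures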; conditions: S. cerevisiae wt1 strain (SPY 50644) growth inhibition, hits give high values
How it was run: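 Vehicle-normalised growth inhibition; strain wt1; compound exposure.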

[3] = NCI Yeast Anticancer Drug Screen. Data for the rad50EPP+ strain (AID 151);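 also: 0% = growth of vehicle-treated control cultures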; conditions: S. cerevisiae rad50 mutant strain, hits give high values
How it was run: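 Yeast strain carrying rad50 alteration (rad50EPP+) exposed to compounds; growth inhibition measured relative to vehicle-treated controls.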

[4] = NCI Yeast Anticancer Drug Screen. Data for the mgt1 strain (AID 153); conditions: S. cerevisiae mgt1 mutant growth inhibition, hits give high values
How it was run: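 Yeast mgt1 strain (DNA repair/cell-cycle alteration panel) exposed to compounds; growth inhibition measured relative to vehicle-treated controls.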

[5] = NCI Yeast Anticancer Drug Screen. Data for the rad50 strain (AID 155);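 also: 0% = growth of vehicle-only cultures of the same strain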; conditions: S. cerevisiae rad50 strain growth inhibition, hits give high values
How it was run: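 A DNA repair-deficient yeast mutant serves as the test organism; compound-induced growth inhibition is calculated against vehicle-treated cells.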

[6] = NCI Yeast Anticancer Drug Screen. Data for the mec2-1 strain (AID 157); conditions: S. cerevisiae mec2-1 strain, hits give high values
How it was run: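 mec2-1 yeast strain, carrying an alteration in DNA damage repair or cell cycle control, was exposed to compounds; growth inhibition was measured relative to vehicle-treated controls.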

[7] = NCI Yeast Anticancer Drug Screen. Data for the rad14 strain (AID 159);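 also: 0% = growth of vehicle-treated control cultures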; conditions: S. cerevisiae rad14 strain growth inhibition, hits give high values
How it was run: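 Vehicle-treated cultures served as the baseline for growth inhibition of a DNA repair-mutant yeast strain exposed to each compound.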

[8] = NCI Yeast Anticancer Drug Screen. Data for the sgs1 mgt1 strain (AID 161);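 also: 0% = growth of cultures given vehicle only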; conditions: S. cerevisiae sgs1 mgt1 strain, hits give high values
How it was run: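 Yeast cells carrying a defined DNA-repair defect were exposed to test compounds. Growth inhibition was measured relative to vehicle-treated controls.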

[9] = NCI Yeast Anticancer Drug Screen. Data for the CLN2oe strain (AID 163);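 also: 0% = growth of vehicle-only control cultures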; conditions: S. cerevisiae CLN2oe strain, hits give high values
How it was run: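 Yeast cells carrying a defined cell-cycle control alteration were exposed to test compounds. Growth inhibition was scored against vehicle-treated control cultures.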

[10] = NCI Yeast Anticancer Drug Screen. Data for the cln2 rad14 strain (AID 165);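 also: 0% = growth equal to vehicle treated cultures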; conditions: S. cerevisiae cln2 rad14 strain, hits give high values
How it was run: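 Yeast carrying cln2 and rad14 alterations (cell cycle control and DNA damage repair) were exposed to compounds. Growth inhibition was measured against vehicle-treated controls.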

[11] = NCI Yeast Anticancer Drug Screen. Data for the bub3 strain (AID 167); conditions: S. cerevisiae bub3 mutant strain, hits give high values
How it was run: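 Inhibition values come from growth of compound-treated mutant yeast normalised to vehicle-treated controls.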

[12] = NCI Yeast Anticancer Drug Screen. Data for the wt2 strain (AID 169);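 also: 0% = growth of vehicle-treated yeast cultures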; conditions: S. cerevisiae wt2 strain growth inhibition, hits give high values
How it was run: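 Yeast cells were exposed to test compounds, and growth inhibition was measured relative to vehicle-treated controls.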

[13] = NCI Yeast Anticancer Drug Screen. Data for the mlh1 strain (AID 171);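 also: 0% = growth of vehicle-treated control cultures of the same strain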; conditions: S. cerevisiae mlh1 strain growth inhibition, hits give high values
How it was run: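 Yeast carrying a defined genetic alteration in DNA damage repair or cell cycle control were exposed to test compounds. Growth inhibition was measured relative to vehicle-treated controls.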

[14] = NCI Yeast Anticancer Drug Screen. Data for the sgs1 strain (AID 173);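 also: 0% = growth of vehicle-only control cultures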; conditions: S. cerevisiae sgs1 mutant, hits give high values
How it was run: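 Yeast mutant strains carrying defined defects in DNA damage repair or cell cycle control were exposed to test compounds. Growth inhibition was scored against vehicle-treated controls.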

[15] = NCI Yeast Anticancer Drug Screen. Data for the mlh1 rad18 strain (AID 175); conditions: S. cerevisiae mlh1 rad18 strain growth inhibition, hits give high values
How it was run: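 Growth inhibition of the yeast strain was measured after compound exposure and expressed relative to vehicle-treated controls. The strain carries defined defects in DNA damage repair.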

[16] = NCI Yeast Anticancer Drug Screen. Data for the rad18 strain (AID 177); conditions: S. cerevisiae rad18 mutant growth inhibition, hits give high values
How it was run: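 Yeast carrying a defined DNA damage repair alteration were exposed to compounds. Growth inhibition was expressed relative to vehicle-treated controls.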

[17] = at 5.0 µM (retest, dose inferred, filed as 0.5)
[18] = at 50.0 µM (retest, dose inferred, filed as 5.0)

Measured: growth inhibition

CC(CC(C)(C)[N+](C)(C)C)[N+](C)(C)C (stereo not drawn)
inactive: [1]; at 1.2 µM 13% | [1]; at 3.7 µM 1% | [1]; at 11.0 µM 13% | [1]; at 33.0 µM 15% | [1]; at 100.0 µM 14% | [2]; at 1.2 µM 3% | [2]; at 3.7 µM -2% | [2]; at 11.0 µM -3% | [2]; at 33.0 µM -3% | [2]; at 100.0 µM 0% | [3]; at 1.2 µM -1% | [3]; at 3.7 µM 1% | [3]; at 11.0 µM 1% | [3]; at 33.0 µM 4% | [3]; at 100.0 µM -1% | [4]; at 1.2 µM -1% | [4]; at 3.7 µM 1% | [4]; at 11.0 µM 2% | [4]; at 33.0 µM 1% | [4]; at 100.0 µM 0% | [5]; at 1.2 µM 1% | [5]; at 3.7 µM 1% | [5]; [17] 25% | [5]; at 11.0 µM 2% | [5]; at 33.0 µM 2% | [5]; at 100.0 µM 0% | [6]; at 1.2 µM 5% | [6]; at 3.7 µM -11% | [6]; [17] 19% | [6]; at 11.0 µM -4% | [6]; at 33.0 µM 2% | [6]; at 100.0 µM -4% | [7]; at 1.2 µM 2% | [7]; at 3.7 µM 3% | [7]; at 11.0 µM 3% | [7]; at 33.0 µM 3% | [7]; at 100.0 µM 1% | [8]; [17] 1% | [9]; at 1.2 µM -11% | [9]; at 3.7 µM -1% | [9]; at 11.0 µM 1% | [9]; at 33.0 µM -6% | [9]; at 100.0 µM -7% | [10]; [17] 35% | [11]; at 1.2 µM -2% | [11]; at 3.7 µM -8% | [11]; [17] 67% | [11]; at 11.0 µM 0% | [11]; at 33.0 µM -1% | [11]; at 100.0 µM -1% | [12]; at 1.2 µM -1% | [12]; at 3.7 µM -1% | [12]; at 11.0 µM 0% | [12]; at 33.0 µM -1% | [12]; at 100.0 µM -1% | [13]; at 1.2 µM -1% | [13]; at 3.7 µM -1% | [13]; at 11.0 µM -2% | [13]; at 33.0 µM -3% | [13]; at 100.0 µM 0% | [14]; at 1.2 µM 2% | [14]; at 3.7 µM 3% | [14]; at 11.0 µM 1% | [14]; at 33.0 µM 4% | [14]; at 100.0 µM -1% | [15]; [17] 12% | [16]; at 1.2 µM 11% | [16]; at 3.7 µM 8% | [16]; at 11.0 µM 14% | [16]; at 33.0 µM 15% | [16]; at 100.0 µM 20%
active: [5]; [18] 95% | [5]; at 50.0 µM 92.8% | [6]; [18] 97% | [6]; at 50.0 µM 96% | [8]; [18] 91% | [8]; at 50.0 µM 95.8% | [10]; [18] 95% | [10]; at 50.0 µM 90.8% | [11]; [18] 99% | [11]; at 50.0 µM 95.7% | [15]; [18] 97% | [15]; at 50.0 µM 94.3%
